Results filed as inconclusive are left out. Where a call stands in place of a potency, no number is given. Active and inactive are the calls of the source. Calls come from the whole dose curve; as a rule, active = well fitted inhibition curve with a large enough effect; inconclusive = small, poorly fitted or top-dose-only effect; inactive = flat fitted curve, though single readings scatter.
Target: Calcium and integrin-binding protein 1 (Homo sapiens) (UniProt Q99828)
Assay: Primary qHTS for Identification of Calcium Integrin Binding Protein 1 (CIB1) Competitor (AID 1508620);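 note: GST tagged CIB1 binding a fluorescein labelled alphaIIb integrin peptide tracer; top concentration of the series differs between compounds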
Outline: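 CIB1-GST (1 uM final) and compound incubated 15 min at room temperature before adding FITC-alphaIIb peptide tracer (100 nM final). Competition for binding read by fluorescence polarization (ex 480, em 540) after another 15 min at room temperature.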

Chain of Calcium and integrin-binding protein 1 (Homo sapiens) (Q99828 whole entry, looked up): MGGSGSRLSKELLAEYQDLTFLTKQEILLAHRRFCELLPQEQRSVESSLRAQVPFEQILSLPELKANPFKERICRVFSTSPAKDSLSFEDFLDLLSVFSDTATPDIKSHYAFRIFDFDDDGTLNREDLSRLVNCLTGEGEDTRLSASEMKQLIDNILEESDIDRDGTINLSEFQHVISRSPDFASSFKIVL

With `COc1ccc(C2Nc3cccc(OC)c3C(=O)N2Cc2ccccc2)cc1COc1ccc(NC(C)=O)cc1` (stereo not drawn) the Potency was “inactive”.
`COc1ccc(-c2ccc3ncnc(NCCc4cnc[nH]4)c3c2)cc1OC` was tested, and the Potency was “inactive”.
In the case of `Cc1cc(C)nc(NC(=S)N2CCN(c3cc(C(F)(F)F)nc(C)n3)CC2)c1`, the Potency is reported as “inactive”.

— PubChem BioAssay (NCATS)
